# Experimental data: PubChem BioAssay AID651711 (Broad Institute, 2012)
# Several values for one entry are separate records, joined by “and”; a condition that tells them apart may be missing. Equal values may be shown once. The campaign covered roughly 350,000 compounds. About 180 (0.051%) were called active.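 Rule for the calls: active = mean replicate inhibition above about 25%, with every replicate also reaching it (limit read from the data, passing the limit was not always enough); inconclusive = only one of those two criteria met; inactive = neither criterion met.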 Many of the other results were omitted from the sample, so actives are more common in it than they were. Some compounds were tested as several samples or in several runs, with calls that do not always agree.
# Target: Protein disulfide-isomerase A6 (Homo sapiens) (UniProt Q15084)
# Assay: inhibitors of ERp5-driven insulin aggregation, primary screen, biochemical, turbidity, absorbance 650 nm, single point (AID 651711)
# Settings: 90 min, at 9.99 µM, stronger effect = higher value
# Chain of Protein disulfide-isomerase A6 (Homo sapiens) (Q15084 whole entry, looked up): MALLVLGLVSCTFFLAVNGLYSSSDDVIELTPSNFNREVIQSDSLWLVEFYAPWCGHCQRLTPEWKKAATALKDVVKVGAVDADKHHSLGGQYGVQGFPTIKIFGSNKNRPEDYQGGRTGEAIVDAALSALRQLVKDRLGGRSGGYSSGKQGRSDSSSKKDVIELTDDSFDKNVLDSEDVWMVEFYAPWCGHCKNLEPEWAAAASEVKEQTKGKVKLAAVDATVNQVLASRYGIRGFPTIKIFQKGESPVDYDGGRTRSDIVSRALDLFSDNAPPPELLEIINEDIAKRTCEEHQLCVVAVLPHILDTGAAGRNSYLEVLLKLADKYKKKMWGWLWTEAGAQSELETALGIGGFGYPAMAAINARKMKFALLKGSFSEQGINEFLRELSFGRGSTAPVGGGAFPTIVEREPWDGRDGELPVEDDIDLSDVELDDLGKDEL
row,Compound,inhibition
1,C[C@@H]1CCCCO[C@H](CN(C)Cc2ccc(Cl)c(Cl)c2)[C@@H](C)CN([C@H](C)CO)C(=O)c2cc(NS(=O)(=O)c3cn(C)cn3)ccc2O1,1.36% (inactive)
2,Cc1cccc(S(=O)(=O)N(C)C[C@H]2OCc3cnnn3CCCC(=O)N([C@@H](C)CO)C[C@H]2C)c1,-7.22% (inactive) and 27.4% (active)
3,CO[C@H]1CN(C)C(=O)c2cc(NS(=O)(=O)c3ccccc3)ccc2OC[C@@H](C)N(Cc2nccs2)C[C@@H]1C,1% (inactive)
4,C/C=C/c1ccc([C@@H]2[C@H](CO)N(C(=O)c3cnccn3)C23CN(C(C)=O)C3)cc1,-4.61% (inactive)
5,Cc1cccc(S(=O)(=O)N(C)C[C@@H]2OCc3cnnn3CCCC(=O)N([C@H](C)CO)C[C@@H]2C)c1,-3.09% (inactive) and 0.225% (inactive) and -3.77% (inactive)
6,COc1ccc(CN2C[C@@H](C)[C@H](OC)CN(C)C(=O)c3cc(NC(C)=O)ccc3OC[C@@H]2C)cc1,4.2% (inactive)
7,CCCN1C[C@H](C)[C@@H](OC)CN(C)C(=O)c2ccc(NC(=O)C3CCOCC3)cc2OC[C@@H]1C,0.943% (inactive)
8,O=C(C[C@H]1C=C[C@@H](NC(=O)c2ccc(F)cc2)[C@@H](CO)O1)NCCc1ccncc1,-1.66% (inactive)
9,COc1ccc(S(=O)(=O)N(C)C[C@H]2Oc3ccc(N(C)C)cc3C(=O)N([C@@H](C)CO)C[C@@H]2C)cc1,-9.71% (inactive)
10,O=S(=O)(c1ccccc1)N1CC[C@@H]2[C@@H](CO)Nc3ccc(C#Cc4cccc(F)c4)cc3[C@@H]21,-0.006% (inactive)
11,CCCNC(=O)C[C@H]1C[C@H]2c3cc(NC(=O)COC)ccc3O[C@H]2[C@H](CO)O1,2.76% (inactive)
12,COc1ccc(NC(=O)N(C)C[C@@H]2Oc3ccc(NS(=O)(=O)c4ccc(OC)cc4)cc3CC(=O)N([C@H](C)CO)C[C@H]2C)cc1,8.49% (inactive)
13,O=C(Nc1cccc(F)c1)N1CC(=O)N2[C@H](C1)[C@H](c1ccc(-c3ccccc3F)cc1)[C@@H]2CO,-0.993% (inactive)
14,C[C@@H]1CN([C@H](C)CO)C(=O)c2cc(NC(=O)c3ccncc3)ccc2O[C@@H](C)CCCCO[C@@H]1CN(C)CC1CC1,3.17% (inactive)
15,CCC(=O)N1CC(=O)N2[C@H](CO)[C@@H](c3ccc(-c4ccc(C(=O)N(C)C)cc4)cc3)[C@@H]2C1,-1.19% (inactive)
16,C[C@@H]1CN([C@@H](C)CO)C(=O)Cc2cc(NC(=O)C3CCCCC3)ccc2O[C@@H]1CN(C)Cc1ccc(C(=O)Nc2ccccc2N)cc1,-3.91% (inactive)
17,C[C@H](NC(=O)[C@H]1N[C@H]2c3ccc(-c4ccc(C(=O)N(C)C)cc4)c(=O)n3C[C@H]2[C@@H]1CO)c1ccccc1,-1.53% (inactive)
18,Cc1ccc(S(=O)(=O)Nc2ccc3c(c2)C(=O)N([C@H](C)CO)C[C@H](C)[C@@H](CN(C)S(=O)(=O)c2cccs2)O3)cc1,3.96% (inactive)
19,CO[C@@H]1CN(C)C(=O)c2cc(NC(=O)c3ccccc3F)ccc2OC[C@@H](C)N(CC2CC2)C[C@H]1C,-2.62% (inactive)
20,C[C@H]1CN([C@@H](C)CO)C(=O)c2cccc(NC(=O)c3cnccn3)c2O[C@H]1CN(C)C(=O)Nc1ccccc1,2.81% (inactive)
21,C[C@H](CO)N1C[C@H](C)[C@H](CN(C)Cc2ccc(C(=O)O)cc2)OCc2cn(nn2)CCCC1=O,-4.21% (inactive)

row,Compound,inhibition
1,CC(C)NC(=O)N(C)C[C@H]1Oc2c(NC(=O)Nc3ccc(F)cc3)cccc2C(=O)N([C@@H](C)CO)C[C@@H]1C,0.87% (inactive)
2,CC(C)NC(=O)N(C)C[C@H]1OCCCC[C@@H](C)Oc2ccc(NS(C)(=O)=O)cc2C(=O)N([C@H](C)CO)C[C@H]1C,-1.99% (inactive)
3,COCC(=O)Nc1ccc2c(c1)[C@@H]1C[C@H](CC(=O)NCc3ccc(-c4ccccc4)cc3)O[C@H](CO)[C@@H]1O2,-0.847% (inactive)
4,Cc1noc(C)c1S(=O)(=O)N(C)C[C@H]1Oc2ccc(NC(=O)Nc3cccc4ccccc34)cc2CC(=O)N([C@@H](C)CO)C[C@H]1C,-5.17% (inactive)
5,COCC(=O)N[C@@H]1C=C[C@@H](CC(=O)N2CCCCC2)O[C@@H]1CO,-2.02% (inactive)
6,Cc1ccc(S(=O)(=O)N(C)C[C@@H]2Oc3ccc(NC(=O)c4ccncc4)cc3CC(=O)N([C@H](C)CO)C[C@H]2C)cc1,-4.73% (inactive)
7,CO[C@@H]1CN(C)C(=O)c2cc(NC(=O)C3CCOCC3)ccc2OC[C@H](C)N(Cc2cccnc2)C[C@H]1C,7.73% (inactive)
8,O=C(c1cnccn1)N1CC2(C1)[C@H](c1ccccc1)[C@H](CO)N2C(=O)c1ccccc1,4.61% (inactive)
9,CCCN1C[C@H](C)[C@@H](OC)CN(C)C(=O)c2cc(NS(=O)(=O)CC)ccc2OC[C@H]1C,-4.64% (inactive)
10,COC(=O)[C@@H]1[C@@H](CO)[C@@H]2Cn3c(ccc(-c4ccc(OC)cc4)c3=O)[C@@H]2N1S(C)(=O)=O,4.09% (inactive)
11,COc1ccc(C#Cc2cccc(-c3nc(C(=O)O)cc4c3[C@@H](CCO)N(S(=O)C(C)(C)C)C4)c2)cc1OC (stereo partly specified),-1.96% (inactive)
12,O=C(CCN1CCCCC1)NCC[C@H]1CC[C@@H](NC(=O)C2CCOCC2)[C@H](CO)O1,-1.07% (inactive)
13,CN1C(=O)c2cc(NC(=O)c3cnccn3)ccc2OC[C@H]2O[C@@H](CC(=O)NCC3CCCCC3)CC[C@@H]21,-4.79% (inactive)
14,CO[C@@H]1CN(C)C(=O)c2cc(NS(=O)(=O)c3cccc(F)c3)ccc2OC[C@@H](C)NC[C@@H]1C,3.66% (inactive)
15,C[C@@H]1CN([C@H](C)CO)C(=O)c2cc(NS(=O)(=O)c3ccc(F)cc3)ccc2O[C@@H]1CN(C)C(=O)Nc1cccc2ccccc12,13.7% (inactive)
16,COCC#Cc1cnc2c(c1)C(=O)N([C@H](C)CO)C[C@H](C)[C@H](CN(C)C(=O)CCN1CCCCC1)O2,-2% (inactive)
17,COc1ccccc1S(=O)(=O)N1C[C@@H](O)COC[C@H]2O[C@H](CC(=O)O)CC[C@@H]21,-5.9% (inactive)
18,Cc1cccc(-c2ccc([C@@H]3[C@H](CO)N4CCCCN(Cc5ccncc5)C[C@@H]34)cc2)c1,10.1% (inactive)
19,CNC[C@H]1Oc2ccc(NS(=O)(=O)c3cn(C)cn3)cc2C(=O)N([C@@H](C)CO)C[C@@H]1C,-3.85% (inactive)
20,CO[C@@H](CN(C)C(=O)c1cnccn1)[C@@H](C)CN([C@@H](C)CO)S(=O)(=O)c1ccc(Cl)cc1,0.364% (inactive)
21,N#C[C@@H]1[C@H](c2ccccc2-c2ccc(F)cc2)[C@@H](CO)N1c1ncc(-c2ccccc2)s1,3.09% (inactive)

row,Compound,inhibition
1,O=C(C[C@@H]1C[C@@H]2c3cc(NC(=O)c4ccc5c(c4)OCO5)ccc3O[C@@H]2[C@H](CO)O1)NCC1CC1,-3.55% (inactive)
2,Cc1noc(C)c1NC(=O)N(C)C[C@@H]1Oc2ccc(NC(=O)C3CC3)cc2C(=O)N([C@H](C)CO)C[C@@H]1C,7.46% (inactive)
3,COCCNC(=O)c1ccccc1NS(=O)(=O)c1ccc(C)c([N+](=O)[O-])c1,32.3% (active)
4,CCCNC(=O)N1C[C@H](C)[C@@H](OC)CN(C)C(=O)c2ccc(NC(=O)CC)cc2OC[C@@H]1C,7.86% (inactive)
5,C[C@@H]1CN([C@@H](C)CO)C(=O)c2cc(NS(=O)(=O)c3ccccc3)ccc2O[C@@H]1CN(C)Cc1ccc(C(=O)O)cc1,-2.81% (inactive)
6,COc1ccc(CCN2C(=O)[C@@]3(Cc4ccccc42)c2ccccc2C(=O)N(Cc2ccccc2C(F)(F)F)[C@H]3c2ccc(CO)cc2)cc1,4.71% (inactive)
7,O=C(C[C@@H]1C[C@H]2c3cc(NC(=O)NC4CCCC4)ccc3O[C@H]2[C@@H](CO)O1)NC1CCCCC1,5.32% (inactive)
8,COc1ccc(C#Cc2ccc([C@@H]3[C@@H](CO)N4C(=O)CN(C(=O)c5ccc(F)cc5)C[C@@H]34)cc2)cc1,6.45% (inactive)
9,CN(C)CC(=O)N1[C@@H](CO)[C@H](c2ccccc2)C12CN(C(=O)c1cccc(F)c1)C2,2.27% (inactive)
10,C[C@H]1CN([C@@H](C)CO)S(=O)(=O)c2ccc(C#CCN(C)C)cc2O[C@@H]1CN(C)Cc1ccc(F)cc1,3.33% (inactive)
11,O=C(N[C@@H]1CC[C@H](CCn2cc(-c3ccccc3)nn2)O[C@H]1CO)c1cnccn1,19.2% (inactive)
12,COc1ccc(S(=O)(=O)N(C)C[C@H]2Oc3ccc(NC(=O)C4CC4)cc3CC(=O)N([C@@H](C)CO)C[C@@H]2C)cc1,2.88% (inactive)
13,COc1ccc(NC(=O)N(C)C[C@@H]2OCc3ccccc3-c3c(n(C)c4ccccc34)C(=O)N([C@H](C)CO)C[C@H]2C)cc1,1.51% (inactive)
14,Cc1ccc(S(=O)(=O)N(C)C[C@@H]2OCc3ccccc3-c3c(n(C)c4ccccc34)C(=O)N([C@@H](C)CO)C[C@@H]2C)cc1,3.4% (inactive)
15,COCC#Cc1ccc([C@H]2[C@H](CO)N3C(=O)CN(C(=O)Nc4ccccc4F)C[C@@H]23)cc1,3.85% (inactive)
16,CCC(=O)N(C)C[C@@H]1Oc2cc(-c3ccc(OC)cc3)ccc2S(=O)(=O)N([C@@H](C)CO)C[C@H]1C,0.0355% (inactive)
17,C[C@@H]1CN([C@@H](C)CO)C(=O)Cc2cc(NC(=O)CCN3CCOCC3)ccc2O[C@@H]1CN(C)C(=O)Nc1cccc2ccccc12,7.67% (inactive)
18,C[C@H]1CN([C@@H](C)CO)C(=O)Cc2cc(NC(=O)Nc3ccc(C(F)(F)F)cc3)ccc2O[C@@H]1CN(C)S(=O)(=O)c1ccc(Cl)cc1,0.316% (inactive)
19,O=C(NCC[C@H]1CC[C@@H](NC(=O)C2CCCC2)[C@@H](CO)O1)c1cc(Cl)cc(Cl)c1,-0.154% (inactive)
